# The list is not random: actives were taken first. Their share in the collection is about 1.7%.
# SUMO1 PPI mod – modulators of SUMO1 protein-protein interactions, primary screen, biochemical, uHTS. inhibition, % at 20 µM. AID 602429, 2012. actives 0.33% (n = 360,000). Small ubiquitin-related modifier 1 (Homo sapiens), P63165. SUMO1 binding to a labelled peptide, TR-FRET, 1 h; in the data active means inhibition above about 37%
# ATG4B inh – ATG4B protease inhibitors, primary screen, biochemical, fluorescence, uHTS | Cysteine protease ATG4B (Homo sapiens), Q9Y4P1 | ATG4B cleavage of LC3-PLA2, NBD-HPC fluorescence, 1 h | inhibition, % at 8.33 µM | actives 0.51% (n = 340,000); in the data active means inhibition above about 40%
# Target sequence (Q9Y4P1 whole entry, looked up): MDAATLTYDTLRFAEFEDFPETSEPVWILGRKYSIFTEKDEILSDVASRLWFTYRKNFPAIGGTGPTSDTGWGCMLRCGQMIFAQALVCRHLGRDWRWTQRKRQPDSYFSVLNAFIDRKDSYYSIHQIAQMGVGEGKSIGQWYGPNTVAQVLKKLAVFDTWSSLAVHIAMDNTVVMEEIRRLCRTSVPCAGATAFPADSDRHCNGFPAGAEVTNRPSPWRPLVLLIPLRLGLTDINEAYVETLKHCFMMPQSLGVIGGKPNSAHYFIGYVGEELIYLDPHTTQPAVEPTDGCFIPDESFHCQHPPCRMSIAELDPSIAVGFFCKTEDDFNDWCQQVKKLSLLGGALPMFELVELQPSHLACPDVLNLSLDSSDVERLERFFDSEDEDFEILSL
# Rin1-Abl PPI inh – inhibitors of Rin1-Abl protein binding, primary screen, biochemical, TR-FRET | AID 588664, 2011 | inhibition, % at 7.35 µM | actives 0.4% (n = 360,000); in the data active means inhibition above about 5%, passing the limit was not always enough
# Neddylation inh – inhibitors of cullin neddylation, primary screen, biochemical, TR-FRET, uHTS, NAE and Ubc12 | inhibition, % at 25 µM | AID 651699, 2012 | actives 0.58% (n = 360,000); in the data active means inhibition above about 36%
# ATG4B conf – ATG4B protease inhibitors, retest, confirmation, biochemical, fluorescence, single concentration. shares compounds with ATG4B inh. ATG4B protease fluorescent substrate cleavage assay. inhibition, % at 8.33 µM. actives 92% (n = 320). AID 504757, 2011; in the data active means inhibition above about 39%
# PLA2 counter – PLA2 enzyme inhibition, counter-screen for ATG4B inhibitor project, biochemical, single concentration, uHTS hits; shares compounds with ATG4B inh; purified PLA2, NBD-C6-HPC fluorescence, 45 min; inhibition, % at 8.33 µM; actives 66% (n = 1,600); AID 588402, 2011; in the data active means inhibition above about 50%
# Target sequence (P04054 whole entry, looked up): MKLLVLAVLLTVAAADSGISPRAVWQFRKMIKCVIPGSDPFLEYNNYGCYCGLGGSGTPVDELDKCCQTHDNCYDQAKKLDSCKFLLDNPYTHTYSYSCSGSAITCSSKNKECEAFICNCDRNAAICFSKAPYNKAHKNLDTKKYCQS
# Hits are given with their value; i = inactive; nt = no result given.
SMILES,SUMO1 PPI mod,ATG4B inh,Rin1-Abl PPI inh,Neddylation inh,PLA2 counter,others
C=CC(=O)Nc1cccc(CN2C(=O)N(c3cc(OC)cc(OC)c3)Cc3cnc(NCCCCN(CC)CC)nc32)c1,i,i,nt,i,nt,
CCc1nc(N2CCCCC2)c2oc3ccccc3c2n1,i,53,i,i,61,
NC(=O)/C(=C/c1ccco1)NC(=O)/C=C/c1ccccc1,i,50,i,i,68,
Cc1oc(-c2ccccc2Cl)nc1CS(=O)CC(=O)NCc1ccccc1Cl (centres undefined),i,45.6,i,i,i,ATG4B conf=59.9
CC(=O)OCC(=O)C1(O)CCC2C3CC(F)C4=CC(=O)CCC4(C)C3C(O)CC21C (centres undefined),i,i,i,i,nt,
COc1ccc(CCCNC(=O)C2Cc3c(-c4ccccc4)ccnc3O2)cc1 (centres undefined),i,nt,i,i,nt,
CCSc1nnc(NC(=O)CSc2nnc(Cc3cccn3C)n2CCc2ccccc2)s1,i,58.0,i,i,52.0,
Cc1c(Cl)cccc1NS(=O)(=O)c1ccc2c(c1)C1C=CCC1C(c1ccc(C(=O)O)cc1)N2 (centres undefined),50,101,9.2,i,92,
CCc1ccccc1OCC(=O)Nc1cc(S(=O)(=O)N(CC)CC)ccc1N1CCOCC1,i,54,i,i,92,
N=C1/C(=C\c2ccc(OC(=O)c3ccccc3Cl)cc2)C(=O)N=C2SC(N3CCOCC3)=NN12,i,58.4,i,i,52.5,
O=C(Nc1nc2c(cc3c4c(cccc42)CC3)s1)c1ccccc1Cl,i,42.8,i,i,i,ATG4B conf=60.3
CCCNC(=O)C1(C)CCCN(C(=O)COc2ccc(C(C)(C)C)cc2)C1 (centres undefined),i,nt,i,i,nt,
CCCCn1c(SCC(=O)Nc2cc(C)[nH]n2)nc2ccsc2c1=O,i,45,i,i,i,ATG4B conf=56
Cc1nc(N2CCOCC2)c2oc3ccccc3c2n1,i,i,i,i,nt,
COCCCNc1oc(-c2ccccc2Cl)nc1C#N,i,i,i,i,nt,
COc1ccc(Cn2cc(CN3CC(N4CCN(C)CC4)CS3(=O)=O)nn2)cc1 (centres undefined),i,nt,nt,i,nt,
O=C(N/N=C/c1cccc([N+](=O)[O-])c1)c1cc2c(ccc3ccccc32)o1,i,i,i,i,nt,
Cc1ccnc(Nc2cccnc2)n1,i,nt,i,i,nt,
Cc1ccc(-n2c(SCc3cn4ccsc4n3)nc3ccccc3c2=O)cc1,i,74,i,i,79,
CCOC(=O)c1c(N2C(=O)Nc3cc(Cl)c(Cl)cc3N2O)sc2c1CCCCC2,i,77,i,i,92,
O=C(O)COc1ccccc1C=NNc1ccc([N+](=O)[O-])cc1S(=O)(=O)Nc1ccc(Cl)cc1,i,44,i,i,i,ATG4B conf=64
Cc1cc(F)ccc1S(=O)(=O)Nc1ccccc1C(=O)Nc1ncn[nH]1,i,i,i,nt,nt,
S=C(NCc1ccccc1)NCc1cccc(CNC(=S)NCc2ccccc2)c1,i,68.0,i,i,77.2,
Cc1ccc(S(=O)(=O)NCc2c(Cl)cccc2Oc2ccccc2)cc1,i,63.1,i,i,58.9,
COC(=O)C(Cc1ccc(OC(=O)c2ccccc2C)cc1)N1Cc2ccccc2C1=O (centres undefined),i,71.7,i,i,76.5,
SMILES,SUMO1 PPI mod,ATG4B inh,Rin1-Abl PPI inh,Neddylation inh,PLA2 counter,others
O=C1C(Nc2ccccc2)=C/C(=N/S(=O)(=O)c2cccs2)c2ccccc21,i,72.1,i,i,78.2,
CCc1nc2c(OCc3cc(Cl)cc(Cl)c3)cccn2c1N(C)C(=O)c1ccc(C)cc1,i,nt,i,i,nt,
CCCCNC(=O)C1(C)CCCCN1C(=O)c1ccc2ccccc2n1 (centres undefined),i,nt,i,i,nt,
Fc1ccc(CCNC(=S)Nc2ccc(F)c(Cl)c2)cc1,i,44.2,i,i,i,ATG4B conf=58.4
Cc1cccc(C)c1NC(=O)C1(C)CSCC(=O)N1CCc1ccccc1 (centres undefined),i,nt,nt,i,nt,
CCc1nc(N2CCCCC2C(=O)O)c2oc3ccccc3c2n1 (centres undefined),i,i,i,i,nt,
Fc1ccc(CNC(=S)NCc2cccc(Cl)c2)cc1,i,79.4,i,i,85.6,
S=C(NCCc1ccc(Cl)cc1)NCc1ccccc1,i,64.0,i,i,72.6,
COc1c(C)cc(C(O)c2ncc(-c3ccccc3C(F)(F)F)[nH]2)cc1C (centres undefined),i,nt,i,i,nt,
COC(=O)c1ccc(C(=O)N2CCCC(Nc3ccc(C(C)C)cc3)C2)nc1 (centres undefined),i,42.1,i,i,i,ATG4B conf=78.3
CCCNC(=O)C1(C)CCCN(C(=O)c2cc(C)n(C(C)(C)C)n2)C1 (centres undefined),i,nt,i,i,nt,
COc1cc(NC(=O)C2CC(c3ccccc3O)=NO2)cc(OC)c1OC (centres undefined),i,nt,i,i,nt,
O=C(COc1ccccc1-c1ccccc1)NCc1cccc(Cl)c1,i,56.1,i,i,i,ATG4B conf=57.0
Cc1ccc(-n2c(C)cc(C(=O)COC(=O)c3ccc[nH]c3=O)c2C)cc1C,i,45,i,i,i,
O=c1n(Cc2ccccc2Cl)nc2n1-c1ccccc1SC2,i,52.4,i,i,54.3,
O=C(/C=C/c1ccc(Cl)cc1Cl)N1CCN(c2ccccc2[N+](=O)[O-])CC1,i,53.2,i,i,60.0,
CCN(CC)CCN1CCN(c2cncc(-c3ccc4ccccc4c3)n2)CC1,i,nt,i,i,nt,
CCCCN1C(=O)C(CC(=O)NCc2cccc3ccccc23)CC(C(=O)N2CCOCC2)=C1C (centres undefined),i,nt,i,i,nt,
COC(=O)c1ccc2nc(-c3ccc(F)cc3)c(Cc3ccccc3C(F)(F)F)n2c1,i,nt,nt,i,nt,
CCC(Oc1ccccc1)C(=O)N1CCN(S(=O)(=O)c2ccccc2)CC1 (centres undefined),i,i,i,i,nt,
CCOC(=O)C(=CNc1cc(C)nn1-c1ccc(C)cc1)C(=O)OCC,i,i,i,i,nt,
CC(C)(C)c1ccc2c(c1)C(=O)c1ccccc1C2=O,i,44.5,i,i,i,ATG4B conf=67.5
Cc1nc2c(C(=O)NCc3ccccc3Cl)c[nH]n2c(=O)c1Cl,i,49,i,i,i,ATG4B conf=62
C=CC#CC[N+]1(CC#Cc2ccccc2)CCOCC1,36.6,69.8,i,i,i,ATG4B conf=46.0
COc1ccc(Cl)cc1C(=O)OCC(=O)N(CC(C)C)c1c(N)n(Cc2ccccc2)c(=O)[nH]c1=O,i,i,i,i,nt,

# High-throughput results (PubChem BioAssay)
